Our source for the growth values is PubChem BioAssay (NCI).

This is part of a sample that, as a whole, favours compounds with a hit. Of some 83,000 tested, about 20% had one in any assay.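 Note: values are percent growth. 100 is the growth of untreated cells, values between 100 and 0 indicate rising inhibition; between -100 and 0 indicates cell death.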 The source made the active and inactive calls. Where a SMILES comes first, the peptide text is derived from it. [ ]: non-standard residue; d: D form. ξ: configuration not given here. ξD = NC(CC(=O)O)C(=O)O

In this assay the test system is CCRF-CEM leukemia. Briefly: NCI-60 one-dose screen, 48 h (100 = growth as untreated, 0 = no growth, -100 = all killed). As to conditions: 10 µM unless noted. The protocol:
Growth inhibition of the CCRF-CEM human tumor cell line is measured as a screen for anti-cancer activity. Cells are grown in 96 well plates and exposed to the test compound for 48 hours. Compounds are tested at a single concentration, which is 10^-5 M for most compounds. The reported endpoint is percent growth (GI% or GIPRCNT), where numbers from 0 - 100% represent growth inhibition, and numbers from -100% - 0 represent cell death. For example, a value of 40 represents 60% growth inhibition. A value of 0 means no net growth occurred over the course of the experiment. A value of -40 indicates 40% of cells at the beginning of the experiment died by the end of the experiment. A value of -100 means all cells are dead at the end of the experiment.
NCI-60 Human Tumor Cell Lines Screen was performed using the standard one-dose NCI protocol, which is described in more detail at https://dtp.cancer.gov/discovery_development/nci-60/default.htm.
Compounds with GIPRCNT values below 10 were considered active. Activity score was based on GIPRCNT using the following formula: […]
Score is 0 for GIPRCNT values of 100 or above, 50 for GIPRCNT values of 0, and 100 for GIPRCNT values of -100.
For the molecule `COC1CC(C)C(OC)c2cc(O)cc(c2O)NC(=O)/C(C)=C/C=C\C(C)C(OC(N)=O)/C(C)=C\C(C)C1OC` (stereo not given), the growth was -30.7% (active).
Under `CCOc1ccc2c(c1)/C(=C\C=C\C1CC(C)C3CC(OCC)CCC3N1CC)CC(C)N2CC` (stereo not given) stands -40.3% (active); under `Clc1ccc(Cc2nc3ccccc3s2)cc1`, 93.1% (inactive); under `O=[N+]([O-])CC(O)c1ccccc1` (stereo not given), 104% (inactive).
Under `CCCN(CCC)C(=O)c1ccc(C)cc1` stands 85.7% (inactive).
For `CN(C)c1ccc(/C=C/c2cc[n+](C)c(/C=C/c3ccc(N(C)C)cc3)c2)cc1` the value was 6.95% (active); for `Clc1ccccc1C(c1ccccc1)(c1ccccc1)n1ccnc1`, 21.5% (inactive).
Turning to `O=C1C=CC(=O)N1C1CCCCCCCCCCC1`, the growth was -11% (active).
`CN(C)c1ccc2cc3c(cc2c1)Oc1ccccc1N3.[Cl][Zn][Cl]`: the growth was 31.4% (inactive).
Under `CCC1C[N+]2=C(c3cc(OC)c(OC)cc3CC2)c2c1cc1n2CCc2cc(OC)c(OC)cc2-1` (stereo not given) stands 52.1% (inactive); under `COc1cc(-c2ccc(-[n+]3nc(-c4ccc([N+](=O)[O-])cc4)nn3-c3ccc([N+](=O)[O-])cc3)c(OC)c2)ccc1-[n+]1nc(-c2ccc([N+](=O)[O-])cc2)nn1-c1ccc([N+](=O)[O-])cc1`, 12.7% (inactive); under `Cc1nnc(N/N=C/c2ccc([N+](=O)[O-])o2)[nH]c1=O`, -21.9% (active).
For `CCOc1cc(F)c([N+](=O)[O-])cc1[N+](=O)[O-]` the value was 9.98% (active); for `NCC(=O)NC(CC(=O)O)C(=O)O` (stereo not given) (H-Gly-[ξD]-OH), 79.3% (inactive); for `O=C(/C=C/c1ccccc1)c1ccccc1O`, 55.1% (inactive).
For `O=C(O)c1ccc2c(c1)C(=O)c1ccccc1C2=O` the value was 108% (inactive); for `CCOC(=O)c1[nH]c(C#N)c(C(=O)OCC)c1C`, 97.3% (inactive); for `O=C1C=CC(=O)N1c1cccc2c1CCCC2`, 9.65% (active).
Regarding `CCCCCCCCCCCC[n+]1ccc2ccccc2c1`, the growth was 3.12% (active).
`COC1=CC(=O)c2c(O)c3c(c(O)c2C1=O)CC(C)(O)OC3` (stereo not given): the growth is 19.5% (inactive).
Under `CN1CCC(CN2c3ccccc3Sc3ccccc32)C1` (stereo not given) stands 72.7% (inactive).
Under `Oc1ccc2ccccc2c1N=Nc1nccs1` stands -7.19% (active).
For `NNc1cccc([N+](=O)[O-])c1` the value was 38.1% (inactive); for `O=C1Nc2ccc(Br)cc2C1=O`, 93.5% (inactive).
As for `Cc1oc2c(C)c3oc(=O)cc(C)c3cc2c1CCl`, the growth was 47.6% (inactive).
For `CC1CC(C)(C)OB(OC(C)CC(C)(C)OB2OC(C)CC(C)(C)O2)O1` (stereo not given) the value was 104% (inactive); for `CCOc1ccc(C(CN2CCOCC2)C(C)=O)cc1OC` (stereo not given), 52.7% (inactive).
On to `O=C1/C(=C/c2ccccn2)CCc2ccccc21`, for which the growth is 51.6% (inactive).
For the molecule `O=C1C(=O)c2cc([N+](=O)[O-])ccc2-c2ccccc21`, the growth is -13.5% (active).
Turning to `Nc1ccc(Oc2ccccc2)c(Cl)c1`, the growth was 102% (inactive).
For the molecule `NNc1ccc(Cl)cc1Cl`, the growth is 27.7% (inactive).
As for `COC(=O)c1cc([N+](=O)[O-])cc([N+](=O)[O-])c1Cl`, the growth is 29.8% (inactive).
Under `O=C(NOC(=O)c1ccccc1)c1ccccc1` stands 70.6% (inactive); under `Oc1ccccc1N=Cc1ccccc1`, 86.6% (inactive); under `CC(C)(C)c1ccc(O)c(Br)c1`, 7.22% (active).
Under `CC1=CC(=NC(=O)CBr)C=C/C1=N\S(=O)(=O)c1ccccc1` stands 12.2% (inactive); under `OC(c1cc(C23CC4CC(CC(C4)C2)C3)nc2c(Cl)cc(Cl)cc12)C1CCCCN1` (stereo not given), -45.3% (active).
Under `O=[N+]([O-])c1ccc(C(Br)c2ccc([N+](=O)[O-])cc2)cc1` stands 16.3% (inactive).
As to `O=[N+]([O-])c1ccc(N2CCN(Cc3ccccc3)CC2)c2c1no[n+]2[O-]`, the growth is -31.6% (active).
Under `CC[n+]1ccc(Nc2ccc(NC(=O)c3ccc(Nc4cc[n+](CC)c5ccc([N+](=O)[O-])cc45)cc3)cc2)cc1` stands 89.1% (inactive).
